The record followed here is PubChem BioAssay (NCATS).

Records with an inconclusive call do not appear. Unmarked numbers belong to inactive results. The source made the active and inactive calls. Calls follow the shape of the dose curve; as a rule, active = well fitted curve in the direction sought with a large enough effect; inconclusive = small, poorly fitted or top-dose-only effect, or another doubt; inactive = no such curve, though single readings can be large; an effect the other way counts as inactive or inconclusive.

Experiment [1] addresses Rap guanine nucleotide exchange factor 3 (Homo sapiens) (UniProt O95398). Briefly: Confirmatory qHTS for antagonist of cAMP-regulated guanine nucleotide exchange factor 3 (EPAC1) (AID 1645880). Also: nearly all actives have a fitted effect of over 55% in size. Also: potency is read from the fitted curve at half-maximal effect. The method in brief: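 Released BODIPY-GDP fluoresces less than Rap1-bound BODIPY-GDP; the signal is followed at 480/540 nm at 5-min intervals over 30 min, after 5 min at room temperature. Reactions contain 100 nM EPAC1, 250 nM RAP1B-BODIPY-GDP and 50 uM GDP; results are normalized to ATA and DMSO.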
Background: qHTS replaces the single test concentration by a dilution series.

The target is the same in experiment [2]. Briefly: Confirmatory qHTS for agonist of cAMP-regulated guanine nucleotide exchange factor 3 (EPAC1) (AID 1645881).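 Also: EPAC1 catalysed release of BODIPY-GDP from Rap1B seen as fluorescence loss; 100% = effect of cAMP agonist control; nearly all actives have a fitted effect of over 75% in size.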
Experiment [3] addresses Rap guanine nucleotide exchange factor 4 (Homo sapiens) (UniProt Q8WZA2). Briefly: Confirmatory qHTS for agonist of cAMP-regulated guanine nucleotide exchange factor 4 (EPAC2) (AID 1645884).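 Also: nucleotide exchange releases bodipy-GDP from Rap1 and this lowers its fluorescence; % is scaled to controls: 0 for no effect and ±100 for the full control effect; nearly all actives have a fitted effect of over 65% in size.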
The target is the same in experiment [4]. Kind of experiment: Confirmatory qHTS for antagonist of cAMP-regulated guanine nucleotide exchange factor 4 (EPAC2) (AID 1645885). Also: nearly all actives have a fitted effect of over 25% in size. Also: potency is read from the fitted curve at half-maximal effect. As to activity change, negative = inhibition: % is scaled to controls: 0 for no effect and ±100 for the full control effect.
Experiment [5] deals with Rap guanine nucleotide exchange factor 3 (Homo sapiens) (UniProt O95398). Briefly: Counterscreen qHTS for antagonist of cAMP-regulated guanine nucleotide exchange factor 3 (EPAC1) (AID 1645888). Also: % of control where 0% means no effect. In a few lines:
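Measured: fluorescence of BODIPY-GDP bound to Rap1B, which falls as exchange proceeds. Conditions include 50 uM competing GDP, 5 and 30 min reads, and a later cAMP challenge for antagonist detection.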
In general terms: A counterscreen serves to expose hits that act by an unwanted route or on another target.

Rap guanine nucleotide exchange factor 4 (Homo sapiens), sequence (Q8WZA2 whole entry, looked up): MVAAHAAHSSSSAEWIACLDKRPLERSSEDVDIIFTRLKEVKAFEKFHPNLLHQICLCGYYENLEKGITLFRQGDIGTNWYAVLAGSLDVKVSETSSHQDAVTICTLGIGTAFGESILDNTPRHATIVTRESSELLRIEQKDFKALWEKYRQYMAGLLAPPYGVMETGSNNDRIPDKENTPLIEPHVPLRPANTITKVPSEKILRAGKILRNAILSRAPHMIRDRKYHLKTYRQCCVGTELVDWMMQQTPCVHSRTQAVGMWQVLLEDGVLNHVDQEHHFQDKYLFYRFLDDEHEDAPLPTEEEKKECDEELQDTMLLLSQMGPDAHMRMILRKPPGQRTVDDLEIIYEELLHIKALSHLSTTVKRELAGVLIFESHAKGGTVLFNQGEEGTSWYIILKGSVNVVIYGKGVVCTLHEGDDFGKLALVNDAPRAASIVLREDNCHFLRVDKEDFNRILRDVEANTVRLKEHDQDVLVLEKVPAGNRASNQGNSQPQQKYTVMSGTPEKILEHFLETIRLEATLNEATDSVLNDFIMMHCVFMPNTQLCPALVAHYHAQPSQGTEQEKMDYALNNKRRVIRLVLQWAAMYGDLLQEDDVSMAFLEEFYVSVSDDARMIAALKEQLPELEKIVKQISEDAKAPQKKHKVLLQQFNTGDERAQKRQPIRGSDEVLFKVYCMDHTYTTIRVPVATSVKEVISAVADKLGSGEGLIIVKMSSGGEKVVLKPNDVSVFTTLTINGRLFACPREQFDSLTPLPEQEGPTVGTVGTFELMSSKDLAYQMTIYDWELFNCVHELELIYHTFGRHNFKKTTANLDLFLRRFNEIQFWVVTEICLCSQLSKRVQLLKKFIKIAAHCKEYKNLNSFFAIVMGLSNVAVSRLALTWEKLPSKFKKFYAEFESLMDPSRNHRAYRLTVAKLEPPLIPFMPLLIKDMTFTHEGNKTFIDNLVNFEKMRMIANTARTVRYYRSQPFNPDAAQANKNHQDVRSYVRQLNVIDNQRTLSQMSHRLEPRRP
Rap guanine nucleotide exchange factor 3 (Homo sapiens), sequence (O95398 whole entry, looked up): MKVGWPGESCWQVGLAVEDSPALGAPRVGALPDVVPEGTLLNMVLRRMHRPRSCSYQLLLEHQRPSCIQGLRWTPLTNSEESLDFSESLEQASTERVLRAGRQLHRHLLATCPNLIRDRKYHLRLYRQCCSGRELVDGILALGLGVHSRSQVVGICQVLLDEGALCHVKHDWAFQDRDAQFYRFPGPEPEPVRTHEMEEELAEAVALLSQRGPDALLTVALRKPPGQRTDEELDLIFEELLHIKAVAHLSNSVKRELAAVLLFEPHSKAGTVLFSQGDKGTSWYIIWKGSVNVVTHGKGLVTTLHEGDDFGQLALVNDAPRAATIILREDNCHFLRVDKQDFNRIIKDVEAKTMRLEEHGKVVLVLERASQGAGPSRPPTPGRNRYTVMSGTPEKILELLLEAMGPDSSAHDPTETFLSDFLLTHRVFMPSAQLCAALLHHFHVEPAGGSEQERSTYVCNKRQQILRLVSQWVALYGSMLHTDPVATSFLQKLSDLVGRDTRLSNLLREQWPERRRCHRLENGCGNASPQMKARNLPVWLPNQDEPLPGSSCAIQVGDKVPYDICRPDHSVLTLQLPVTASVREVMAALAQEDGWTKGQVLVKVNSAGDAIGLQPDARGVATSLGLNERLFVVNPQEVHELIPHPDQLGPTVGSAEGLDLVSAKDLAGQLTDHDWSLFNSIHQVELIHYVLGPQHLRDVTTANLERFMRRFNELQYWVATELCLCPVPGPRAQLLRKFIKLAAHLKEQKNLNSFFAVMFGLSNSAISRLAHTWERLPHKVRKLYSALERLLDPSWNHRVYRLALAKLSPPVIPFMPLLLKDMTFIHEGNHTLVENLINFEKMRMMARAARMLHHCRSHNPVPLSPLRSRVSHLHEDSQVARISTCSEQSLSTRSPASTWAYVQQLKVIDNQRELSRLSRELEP

On to `CCOC(=O)c1ccccc1NC(=O)c1c(-c2ccccc2)noc1C`, for which the Potency entry in experiment [1], in experiment [2], in experiment [3], in experiment [4] and in experiment [5] was “inactive” each time.

As for `Cc1ccc(NC(=O)c2ccc(S(=O)(=O)N3CCCCCC3)cc2)nc1`, the Potency entry in experiment [1], in experiment [2] and in experiment [4] was “inactive” throughout. Also, in experiment [3], the activation is 5.15% [at 17.1 µM, percent relative to cAMP agonist control]. Moreover, the activity change, negative = inhibition in experiment [5] is -5.55% [at 30.8 µM].

As to `CSCc1cc(N(C)c2ccccc2)nc(-c2ccccc2)n1`, the Potency result in experiment [1], in experiment [2], in experiment [3] and in experiment [5] was “inactive” in each case. The Potency in experiment [4] was 6.01 µM (active).

With `CCOc1ccc(NCc2nc3ccccc3n2CCOc2ccccc2)cc1`, the Potency result in experiment [1], in experiment [2] and in experiment [4] was “inactive” throughout. Besides, the activation in experiment [3] was 16.9% [at 17.1 µM, percent relative to cAMP agonist control]. Besides, the activity change, negative = inhibition in experiment [5] is 4.92% [at 30.8 µM].

As to `COc1ccc2c(c1)cc(C(=O)N/N=C/c1c(O)c(C(=O)O)cc3ccccc13)n2C`, the values for the Potency in experiment [1] and in experiment [4] were 67.5 µM (active) and 75.7 µM (active), respectively. Also, the Potency result in experiment [2], in experiment [3] and in experiment [5] was “inactive” each time.

Take `Cc1ccc(NC(=O)C2CCCN2S(=O)(=O)c2cccc3nsnc23)c(Br)c1` (stereo not given): the Potency entry in experiment [1], in experiment [2], in experiment [3] and in experiment [5] was “inactive” in each case. Moreover, in experiment [4], the outcome is “inactive [at 12.7 µM]”.

Regarding `C=CCSc1nc2ccccc2c(=O)n1C1CCOC(C)(C)C1` (stereo not given), the Potency result in experiment [1], in experiment [2], in experiment [3], in experiment [4] and in experiment [5] was “inactive” throughout.

Take `O=S(=O)(c1cc(O)ccc1O)c1cccc2c(S(=O)(=O)c3cc(O)ccc3O)cccc12`: the Potency in experiment [1] is 44.7 µM (active). The Potency result in experiment [2] and in experiment [4] was “inactive” throughout. Also, in experiment [3], the activation is 5.63% [at 17.1 µM, percent relative to cAMP agonist control]. In addition, the activity change, negative = inhibition in experiment [5] was -9.89% [at 30.8 µM].

On to `C(=C\c1ccccc1)/CN1CCN(C(c2cc3ccccc3o2)c2nnnn2C2CCCC2)CC1` (stereo not given), for which the Potency entry in experiment [1], in experiment [2] and in experiment [4] was “inactive” each time. Moreover, the activation in experiment [3] was 0% [at 17.1 µM, percent relative to cAMP agonist control]. The activity change, negative = inhibition in experiment [5] was 19.5% [at 30.8 µM].

`CCn1c(C(=O)N2CCCC(C(=O)N3CCN(c4cc(C)ccc4C)CC3)C2)cc2sccc21` (stereo not given): the Potency entry in experiment [1], in experiment [2], in experiment [3] and in experiment [5] was “inactive” each time. Besides, in experiment [4], the outcome was “inactive [at 12.7 µM]”.

For `O=C(c1ccc2nc(N3CCOCC3)sc2c1)N1CCC(Cc2ccccc2)CC1`, the Potency result in experiment [1], in experiment [2], in experiment [3], in experiment [4] and in experiment [5] was “inactive” each time.

For the molecule `Clc1ccc(CSc2nnc(-c3ccncc3)s2)cc1`, the Potency entry in experiment [1], in experiment [2], in experiment [3], in experiment [4] and in experiment [5] was “inactive” in each case.

Regarding `Cc1ccc(C)c(-n2c3nc(=O)[nH]c(=O)c-3cc3cc([N+](=O)[O-])ccc32)c1`, in experiment [1], the Potency was 47.8 µM (active). The Potency result in experiment [2], in experiment [3], in experiment [4] and in experiment [5] was “inactive” in each case.

Consider `NS(=O)(=O)c1ccc(Nc2nc3ccccc3nc2NS(=O)(=O)c2cccc([N+](=O)[O-])c2)cc1`, for which, in experiment [1], the Potency is 75.7 µM (active). Further, the Potency result in experiment [2], in experiment [3], in experiment [4] and in experiment [5] was “inactive” in each case.

Regarding `COc1ccc(Cl)cc1N1C(=O)C2CCCN2C1c1ccccc1F` (stereo not given), the Potency result in experiment [1], in experiment [2], in experiment [3], in experiment [4] and in experiment [5] was “inactive” throughout.

In the case of `CC1(C)OCC(C2CC(c3ccccc3)NS(=O)(=O)O2)O1` (stereo not given), the Potency result in experiment [1], in experiment [2], in experiment [3], in experiment [4] and in experiment [5] was “inactive” each time.

Turning to `CC(/C=C1\SC(=S)N(NS(=O)(=O)c2ccc(C)cc2)C1=O)=C\c1ccccc1`, the Potency in experiment [1] was 26.9 µM (active); in experiment [4] it was 47.8 µM (active). Further, the Potency entry in experiment [2], in experiment [3] and in experiment [5] was “inactive” in each case.

Take `Fc1ccc(-c2noc3ncnc(N4CCN(c5ccccc5)CC4)c23)cc1`: the Potency entry in experiment [1], in experiment [2], in experiment [3], in experiment [4] and in experiment [5] was “inactive” each time.

In the case of `CC1(C)Cc2c(C#N)c(N3CCN(C(=O)c4ccccc4Cl)CC3)nc(-c3ccco3)c2CS1`, in experiment [1], the Potency was 26.9 µM (active). Besides, the Potency entry in experiment [2], in experiment [3], in experiment [4] and in experiment [5] was “inactive” each time.

Take `O=C(N/N=C\c1cc([N+](=O)[O-])ccc1N1CCCC1)c1ccccn1`: the Potency entry in experiment [1], in experiment [2] and in experiment [4] was “inactive” in each case. Also, the activation in experiment [3] is 3.56% [at 17.1 µM, percent relative to cAMP agonist control]. In experiment [5], the activity change, negative = inhibition is -14.6% [at 30.8 µM].

For the molecule `Cc1cc(C)c(-c2c(N)cc(Br)cc2Br)c(N)c1`, the Potency result in experiment [1], in experiment [2], in experiment [3], in experiment [4] and in experiment [5] was “inactive” throughout.

Regarding `O=C(Nc1ccccc1N1CCOCC1)c1cccc2c(Br)cccc12`, the Potency result in experiment [1], in experiment [2], in experiment [3], in experiment [4] and in experiment [5] was “inactive” in each case.

For the molecule `Cc1cccc(C(=O)Nc2cccc(C(=O)OCc3cc(=O)n4c5c(sc4n3)CCCC5)c2)c1`, the Potency result in experiment [1], in experiment [2], in experiment [3], in experiment [4] and in experiment [5] was “inactive” throughout.

`CC(=O)/C(=C/N(C)C)Sc1ccc(C)cc1`: the Potency result in experiment [1], in experiment [2], in experiment [3], in experiment [4] and in experiment [5] was “inactive” each time.

On to `CC1CN(S(=O)(=O)c2cccc(C(=O)Nc3ccccc3N3CCOCC3)c2)CC(C)O1` (stereo not given), for which the Potency result in experiment [1], in experiment [2] and in experiment [4] was “inactive” in each case. In addition, the activation in experiment [3] is 3.24% [at 17.1 µM, percent relative to cAMP agonist control]. Further, in experiment [5], the activity change, negative = inhibition was -5.5% [at 30.8 µM].
